# From PubChem BioAssay AID1159580 (chemical genetic matrix, 2015)
# “And” between values parts separate entries of the source, which are not always exact repeats. Equal entries are not always repeated. Among all 5,500 compounds or so, about 2,000 (36%) were called active. Not shown: some 18% with an inconclusive outcome. The list shows a part of the results. Values without a mark were called inactive. No stated cut-off is given here; in the data, active means normalized growth mostly below about 0.91 (no sharp cut-off); inconclusive means no clear call, values can overlap the other calls; inactive means mostly above about 0.92.
# Assay: chemical genetic growth profiling, strain panel (AID 1159580);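 further: tested at 20 µM; growth read once vehicle control cultures reached saturation at 30 °C; 1 = growth at the plate median or of vehicle wells; lower values mean less growth of the strain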
# Conditions: growth OD
# [1] = S. cerevisiae deletion strains, locus YDR150W, strain NUM1, hits give low values
# [2] = S. cerevisiae deletion strains, locus YGR078C, strain PAC10, hits give low values
# [3] = S. cerevisiae deletion strains, locus YGR229C, strain SMI1, hits give low values
# [4] = S. cerevisiae deletion strains, locus YJR075W, strain HOC1, hits give low values
# [5] = S. cerevisiae deletion strains, locus YMR263W, strain SAP30, hits give low values
# [6] = S. cerevisiae deletion strains, locus YMR307W, strain GAS1, hits give low values
# [7] = S. cerevisiae deletion strains, locus YNL153C, strain GIM3, hits give low values
# [8] = S. cerevisiae deletion strains, locus YNL322C, strain KRE1, hits give low values
# [9] = S. cerevisiae deletion strains, locus YPL241C, strain CIN2, hits give low values
# [10] = S. cerevisiae deletion strains, locus YAL040C, strain CLN3, hits give low values
# [11] = S. cerevisiae deletion strains, locus YCL061C, strain MRC1 (second series), hits give low values
# [12] = S. cerevisiae deletion strains, locus YDR363W, strain ESC2, hits give low values
# [13] = S. cerevisiae deletion strains, locus YER002W, strain NOP16, hits give low values
# [14] = S. cerevisiae deletion strains, locus YNL175C, strain NOP13, hits give low values
# [15] = S. cerevisiae deletion strains, locus YNL197C, strain WHI3, hits give low values
# [16] = S. cerevisiae deletion strains, locus YNL224C, strain SQS1, hits give low values
# [17] = S. cerevisiae deletion strains, locus YOR083W, strain WHI5 (second series), hits give low values
smiles,measurement,setting,value
CN(C)c1ccc(O)c2c1C[C@H]1C[C@H]3[C@H](N(C)C)C(=O)C(C(N)=O)=C(O)[C@@]3(O)C(=O)C1=C2O,normalized growth,"S. cerevisiae deletion strains, locus YAL013W, strain DEP1, hits give low values",0.988
same,normalized growth,"S. cerevisiae deletion strains, locus YBR021W, strain FUR4, hits give low values",0.915
same,normalized growth,"S. cerevisiae deletion strains, locus YBR229C, strain ROT2, hits give low values",0.947
same,normalized growth,"S. cerevisiae deletion strains, locus YCL029C, strain bik1, hits give low values",0.992
same,normalized growth,"S. cerevisiae deletion strains, locus YDL035C, strain GPR1, hits give low values",0.963
same,normalized growth,"S. cerevisiae deletion strains, locus YDL074C, strain BRE1, hits give low values",1
same,normalized growth,"S. cerevisiae deletion strains, locus YDL101C, strain DUN1, hits give low values",0.969
same,normalized growth,"S. cerevisiae deletion strains, locus YDL134C, strain PPH21, hits give low values",0.976
same,normalized growth,"S. cerevisiae deletion strains, locus YDL185W, strain tfp1, hits give low values",0.983
same,normalized growth,"S. cerevisiae deletion strains, locus YDL192W, strain arf1, hits give low values",0.962
same,normalized growth,"S. cerevisiae deletion strains, locus YDR101C, strain arx1, hits give low values",1
same,normalized growth,[1],0.975
same,normalized growth,"S. cerevisiae deletion strains, locus YDR162C, strain NBP2, hits give low values",0.964
same,normalized growth,"S. cerevisiae deletion strains, locus YDR318W, strain mcm21, hits give low values",0.996
same,normalized growth,"S. cerevisiae deletion strains, locus YDR388W, hits give low values",0.997
same,normalized growth,"S. cerevisiae deletion strains, locus YDR502C, strain sam2, hits give low values",0.986
same,normalized growth,"S. cerevisiae deletion strains, locus YEL061C, strain CIN8, hits give low values",0.984
same,normalized growth,"S. cerevisiae deletion strains, locus YER110C, hits give low values",0.974
same,normalized growth,"S. cerevisiae deletion strains, locus YER155C, strain BEM2, hits give low values",1.03
same,normalized growth,"S. cerevisiae deletion strains, locus YER167W, strain BCK2, hits give low values",0.984
same,normalized growth,"S. cerevisiae deletion strains, locus YGL078C, strain dbp3, hits give low values",0.974
same,normalized growth,"S. cerevisiae deletion strains, locus YGL086W, strain mad1, hits give low values",0.98
same,normalized growth,"S. cerevisiae deletion strains, locus YGL248W, strain PDE1, hits give low values",0.974
same,normalized growth,[2],0.966
same,normalized growth,"S. cerevisiae deletion strains, locus YGR135W, strain pre9, hits give low values",0.974
same,normalized growth,[3],0.987
same,normalized growth,"S. cerevisiae deletion strains, locus YGR252W, strain gcn5, hits give low values",0.802
same,normalized growth,"S. cerevisiae deletion strains, locus YHR030C, strain SLT2, hits give low values",0.992
same,normalized growth,"S. cerevisiae deletion strains, locus YHR079C, strain IRE1 (second series), hits give low values",1
same,normalized growth,"S. cerevisiae deletion strains, locus YHR079C, strain IRE1, hits give low values",1.01
same,normalized growth,"S. cerevisiae deletion strains, locus YHR094C, strain hxt1, hits give low values",1.01
same,normalized growth,"S. cerevisiae deletion strains, locus YHR129C, strain ARP1, hits give low values",0.99
same,normalized growth,"S. cerevisiae deletion strains, locus YHR200W, strain rpn10, hits give low values",0.989
same,normalized growth,"S. cerevisiae deletion strains, locus YIL066C, strain RNR3, hits give low values",0.96
same,normalized growth,"S. cerevisiae deletion strains, locus YIL073C, strain SPO22, hits give low values",0.959
same,normalized growth,"S. cerevisiae deletion strains, locus YIL125W, strain kgd1, hits give low values",0.979
same,normalized growth,"S. cerevisiae deletion strains, locus YIR030C, strain dcg1, hits give low values",0.987
same,normalized growth,"S. cerevisiae deletion strains, locus YJL095W, strain BCK1, hits give low values",0.986 and 0.993
same,normalized growth,"S. cerevisiae deletion strains, locus YJL134W, strain LCB3, hits give low values",0.981
same,normalized growth,"S. cerevisiae deletion strains, locus YJL168C, strain set2, hits give low values",0.995
same,normalized growth,"S. cerevisiae deletion strains, locus YJL187C, strain SWE1 (second series), hits give low values",0.966
same,normalized growth,"S. cerevisiae deletion strains, locus YJR043C, strain POL32, hits give low values",0.992
same,normalized growth,"S. cerevisiae deletion strains, locus YJR066W, strain TOR1, hits give low values",0.941
same,normalized growth,[4],1
same,normalized growth,"S. cerevisiae deletion strains, locus YKL009W, strain mrt4, hits give low values",0.974
same,normalized growth,"S. cerevisiae deletion strains, locus YKL068W, hits give low values",0.995
same,normalized growth,"S. cerevisiae deletion strains, locus YKL085W, strain MDH1 (second series), hits give low values",0.982
same,normalized growth,"S. cerevisiae deletion strains, locus YKL085W, strain MDH1, hits give low values",0.982
same,normalized growth,"S. cerevisiae deletion strains, locus YKL190W, strain CNB1, hits give low values",0.998
same,normalized growth,"S. cerevisiae deletion strains, locus YKR001C, strain vps1, hits give low values",0.966
same,normalized growth,"S. cerevisiae deletion strains, locus YLR039C, strain RIC1, hits give low values",0.937
same,normalized growth,"S. cerevisiae deletion strains, locus YLR058C, strain SHM2, hits give low values",0.957
same,normalized growth,"S. cerevisiae deletion strains, locus YLR102C, strain apc9, hits give low values",0.989
same,normalized growth,"S. cerevisiae deletion strains, locus YLR113W, strain HOG1, hits give low values",1.01
same,normalized growth,"S. cerevisiae deletion strains, locus YLR262C, strain YPT6, hits give low values",0.895
same,normalized growth,"S. cerevisiae deletion strains, locus YLR268W, strain sec22, hits give low values",1.04
same,normalized growth,"S. cerevisiae deletion strains, locus YLR330W, strain CHS5, hits give low values",0.989
same,normalized growth,"S. cerevisiae deletion strains, locus YLR342W, strain FKS1 (second series), hits give low values",0.851
same,normalized growth,"S. cerevisiae deletion strains, locus YLR371W, strain rom2, hits give low values",0.98
same,normalized growth,"S. cerevisiae deletion strains, locus YLR418C, strain cdc73, hits give low values",0.909
same,normalized growth,"S. cerevisiae deletion strains, locus YML016C, strain PPZ1, hits give low values",0.974
same,normalized growth,"S. cerevisiae deletion strains, locus YML032C, strain rad52, hits give low values",1
same,normalized growth,"S. cerevisiae deletion strains, locus YML124C, strain tub3, hits give low values",0.991
same,normalized growth,"S. cerevisiae deletion strains, locus YMR078C, strain ctf18, hits give low values",0.993
same,normalized growth,"S. cerevisiae deletion strains, locus YMR223W, strain ubp8, hits give low values",0.934
same,normalized growth,[5],0.991
same,normalized growth,[6],0.879
same,normalized growth,"S. cerevisiae deletion strains, locus YNL067W, strain RPL9B, hits give low values",1
same,normalized growth,"S. cerevisiae deletion strains, locus YNL128W, strain TEP1, hits give low values",0.922
same,normalized growth,[7],0.985
same,normalized growth,"S. cerevisiae deletion strains, locus YNL183C, strain NPR1, hits give low values",0.968
same,normalized growth,"S. cerevisiae deletion strains, locus YNL233W, strain BNI4, hits give low values",1
same,normalized growth,"S. cerevisiae deletion strains, locus YNL250W, strain rad50, hits give low values",0.975
same,normalized growth,"S. cerevisiae deletion strains, locus YNL271C, strain bni1, hits give low values",0.989
same,normalized growth,"S. cerevisiae deletion strains, locus YNL298W, strain CLA4, hits give low values",0.987
same,normalized growth,"S. cerevisiae deletion strains, locus YNL307C, strain MCK1, hits give low values",0.997
same,normalized growth,[8],0.993
same,normalized growth,"S. cerevisiae deletion strains, locus YNR052C, strain pop2, hits give low values",0.978
same,normalized growth,"S. cerevisiae deletion strains, locus YOL006C, strain TOP1, hits give low values",0.887
same,normalized growth,"S. cerevisiae deletion strains, locus YOL012C, strain htz1",0.571
same,normalized growth,"S. cerevisiae deletion strains, locus YOL147C, strain pex11, hits give low values",0.994
same,normalized growth,"S. cerevisiae deletion strains, locus YOR061W, strain CKA2, hits give low values",0.967
same,normalized growth,"S. cerevisiae deletion strains, locus YOR069W, strain VPS5, hits give low values",0.985
same,normalized growth,"S. cerevisiae deletion strains, locus YOR136W, strain idh2, hits give low values",0.978
same,normalized growth,"S. cerevisiae deletion strains, locus YOR144C, strain elg1, hits give low values",0.996
same,normalized growth,"S. cerevisiae deletion strains, locus YOR184W, strain ser1, hits give low values",0.985
same,normalized growth,"S. cerevisiae deletion strains, locus YOR231W, strain MKK1, hits give low values",1.01
same,normalized growth,"S. cerevisiae deletion strains, locus YOR316C, strain cot1, hits give low values",0.998
same,normalized growth,"S. cerevisiae deletion strains, locus YPL055C, strain LGE1, hits give low values",0.958
same,normalized growth,[9],0.981
same,normalized growth,"S. cerevisiae deletion strains, locus YPL256C, strain CLN2, hits give low values",1.01
same,normalized growth,"S. cerevisiae deletion strains, locus YPR119W, strain clb2, hits give low values",0.996
same,normalized growth,"S. cerevisiae deletion strains, locus YPR141C, strain kar3, hits give low values",0.997
same,normalized growth,"S. cerevisiae deletion strains, locus YPR163C, strain tif3, hits give low values",0.99
same,normalized growth,"S. cerevisiae deletion strains, locus YPR167C, strain met16, hits give low values",1
same,normalized growth,"S. cerevisiae deletion strains, strain wtn01, hits give low values",1.02
same,normalized growth,"S. cerevisiae strains, strain wild type, hits give low values",0.981
CC1c2cccc(O)c2C(O)=C2C(=O)C3(O)C(O)=C(C(N)=O)C(=O)C(N(C)C)C3C(O)C21 (stereo not given),normalized growth,[10],0.944
same,normalized growth,[11],0.966
same,normalized growth,[1],0.983
same,normalized growth,[12],0.936
same,normalized growth,[13],0.989
same,normalized growth,[3],0.835 (active)
same,normalized growth,[4],0.971
same,normalized growth,[5],0.986
same,normalized growth,[7],0.891
same,normalized growth,[14],0.993
same,normalized growth,[15],1.02
same,normalized growth,[16],0.989
same,normalized growth,[17],0.977
same,normalized growth,[9],0.974
CN(C)C1C(=O)C(C(N)=O)=C(O)C2(O)C(=O)C3=C(O)c4c(O)ccc(Cl)c4C(O)C3CC12 (stereo not given),normalized growth,[10],1
same,normalized growth,[11],1
same,normalized growth,[1],0.997
same,normalized growth,[12],1
same,normalized growth,[13],1
same,normalized growth,[2],0.989
same,normalized growth,[4],0.999
same,normalized growth,[6],0.978
same,normalized growth,[14],1.02
same,normalized growth,[15],0.979
same,normalized growth,[16],0.996
same,normalized growth,[8],0.995
same,normalized growth,[17],0.995
same,normalized growth,[9],1.01
